hcDAF12 agonist = activators of H. contortus DAF-12 nuclear receptor | HEK293 hcDAF-12 lit1-tk-luc reporter, luminescence; 0% DMSO, 100% Δ7-dafachronic acid | activation, % at 6.8 µM | hit rate 1.4% among 370,000 | AID 652067;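 active = activation above the mean of all tested compounds plus 3 SD, cut at about 5.5% in these data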;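 note: 100% = response to 3 µM Δ7-dafachronic acid high control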
Wnt act = activators of Wnt/beta-catenin signaling; Wnt/beta-catenin reporter cell assay, activator, plate reader; activation, % at 9.35 µM; hit rate 1.2% among 300,000; AID 743398; in the data active = activation above about 30%, passing the limit was not always enough;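 note: 0% = neutral control wells and 100% = positive control wells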
DAX1 StAR inh = blocks DAX1 repression of SF-1 activated StAR promoter | HEK293T StAR-luciferase reporter, SF-1/DAX-1 repression relief | inhibition, % at 6.8 µM | hit rate 1.1% among 370,000;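 active = inhibition above the mean over all tested compounds plus 3 SD, cut at about 3.6% in these data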;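 note: 0% = DAX-1 cells with DMSO and 100% = cells lacking DAX-1 with DMSO; higher inhibition means more luminescence from relief of DAX-1 repression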
ssDAF-12 act = activates DAF-12 receptor from parasite S. stercoralis. HEK293 ssDAF-12/GRIP1 lit1-tk-luc reporter, luminescence; % of 3 µM dafachronic acid response. activation, % at 6.8 µM. hit rate 1% among 370,000. AID 652126;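 active = activation above the mean over all tested compounds plus 3 SD, cut at about 0.9% in these data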;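 note: 0% = DMSO-only wells and 100% = 3 µM delta7-dafachronic acid wells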
esBAF inh = blocks esBAF chromatin remodeling in mouse ES cells; reporter increase, % at 12.5 µM; hit rate 2% among 350,000; Bmi1-luciferase knock-in reporter, 24 h; 100% = twice the neutral-well signal; AID 602393; in the data active = activation above about 40%;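 note: 0% = median of the plate's neutral control wells and 100% = double that signal; a rise in the Bmi1 reporter signal indicates esBAF inhibition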
hgDAF-12 ag = activates the H. glycines DAF-12 receptor ligand-binding domain; HEK293 GAL4-hgDAF12 UAS-luciferase reporter, agonist luminescence; normalized to butyrate control; hit rate 1.8% among 370,000; activation, % at 6.8 µM;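 active = activation above a cutoff set at the mean of all screened compounds plus 3 SD, cut at about 10% in these data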;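 note: 0% = DMSO wells and 100% = sodium butyrate wells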
LXR ag = LXR-beta agonism as hcDAF-12 counter-screen | shares compounds with hcDAF12 agonist | HEK293 Gal4-LXR tk-luc reporter, luminescence, 24 h; normalized: DMSO 0%, positive control 100% | activation, % at 6.8 µM | 3,400 tested, under 10 active;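 active = mean percent activation of the reporter above a cutoff set as the average over tested compounds plus their standard deviation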
Target sequence (P55055 whole entry, looked up, the tested form may be a part): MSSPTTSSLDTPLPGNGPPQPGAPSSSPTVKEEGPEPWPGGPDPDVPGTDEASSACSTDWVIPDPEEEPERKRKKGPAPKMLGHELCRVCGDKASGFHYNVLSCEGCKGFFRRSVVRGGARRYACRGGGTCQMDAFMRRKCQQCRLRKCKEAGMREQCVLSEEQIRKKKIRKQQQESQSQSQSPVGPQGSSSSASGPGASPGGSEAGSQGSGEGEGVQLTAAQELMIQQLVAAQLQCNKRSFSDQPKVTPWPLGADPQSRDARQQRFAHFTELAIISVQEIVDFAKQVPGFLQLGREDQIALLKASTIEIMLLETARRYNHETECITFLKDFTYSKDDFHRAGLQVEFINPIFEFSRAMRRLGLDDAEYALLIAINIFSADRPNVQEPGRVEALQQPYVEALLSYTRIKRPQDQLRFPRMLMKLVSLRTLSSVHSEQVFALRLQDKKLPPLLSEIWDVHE
hcDAF12 ag = hcDAF-12 agonism, confirmation assay; shares compounds with hcDAF12 agonist; HEK293 hcDAF-12 lit1-tk-luc reporter, luminescence; % of Δ7-dafachronic acid response; activation, % at 6.8 µM; hit rate 61% among 3,400;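 active = mean activation across triplicate tests above the threshold derived from the earlier primary screen, cut at about 5.5% in these data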;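 note: 0% = DMSO only wells and 100% = 3 µM Δ7-dafachronic acid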
* hit, by the source's call; ? = inconclusive; . = no result shown; ! = not active in a repeat. Hits are enriched below; roughly 4.2% of the tested compounds scored in any of these assays.

SMILES | hcDAF12 agonist | Wnt act | DAX1 StAR inh | ssDAF-12 act | esBAF inh | hgDAF-12 ag | LXR ag | hcDAF12 ag
CC1CCc2nc(/C(C#N)=C/c3cccnc3)sc2C1 (stereo unspecified) | 7.1* | . | 3.8* | 0 | . | 13* | 1 | 5
COCc1nnc(NC(=O)CCc2ccc(OC)cc2)s1 | -2 | 0 | 0 | -2 | -14 | 0 | . | .
Clc1ccc(-c2cn3nc4c(nc3n2)CCCC4)cc1 | 8.1* | . | 4.2* | 1 | . | 12* | 1 | 7.5*
Cc1nnc(SCc2cccc(CSc3nnc(C)s3)c2)s1 | -1 | -2 | 1 | -1 | ? | 5 | . | .
CC(C)NC(=O)Nc1ccc2c(c1)CC(=O)N([C@H](C)CO)C[C@@H](C)[C@H](CN(C)S(=O)(=O)c1cn(C)cn1)O2 | . | . | . | . | -4 | . | . | .
O=C(Nc1ccccc1Cl)c1ccc(-c2ccccn2)s1 | 8.7* | 30 | 2 | 0 | 82* | 11* | 1 | 3
COc1ccccc1C#Cc1ccc([C@@H]2[C@@H](CO)N3CCCCN(S(C)(=O)=O)C[C@H]23)cc1 | . | . | . | . | 2 | . | . | .
CC(NC(=O)c1ccco1)c1nc(-c2ccccc2)no1 (stereo unspecified) | 1 | 0 | 0 | 0 | 3 | 1 | . | .
O=C(c1cccs1)N1CCN=C1SCc1ccccc1 | -1 | 2 | 0 | -1 | . | -2 | . | .
CCOc1cc(/C=C2\N=C(C)OC2=O)cc(Br)c1OCC(=O)OC | 6.7* | -1 | 0 | 1 | . | -1 | 0 | 2
CCC(C)Nc1ncnc2c1cnn2Cc1ccc(Cl)cc1 (stereo unspecified) | 0 | -5 | -3 | -2 | -3 | -4 | . | .
Cc1ccc(/C=C2\OC(=O)c3ccccc32)cc1 | 8.4* | 22 | 1 | 0 | 73* | 10 | 1 | 8.5*
Cc1ccc(-c2nc3cc(C)ccc3o2)cc1 | 11* | . | 3 | 1.7* | -61 | 12* | 2 | 21*
CC(=O)Nc1cccc(N/C=C(\C=O)c2nc3ccccc3o2)c1 | 9.6* | 27 | 1 | 1.0* | 58* | 7 | 0 | 9.4*
C[C@@H]1CN([C@H](C)CO)C(=O)c2cc(C3=CCCC3)cnc2O[C@H]1CN(C)Cc1ccccn1 | . | . | . | . | -5 | . | . | .
CCC(=O)N1[C@@H]2c3ccc(-c4ccccc4)c(=O)n3C[C@@H]2[C@@H](CO)[C@@H]1C(=O)N(C)C | . | . | . | . | 1 | . | . | .
C[C@H](CO)N1C[C@H](C)[C@H](CN(C)C)OCc2cn(nn2)CCCC1=O | . | . | . | . | -6 | . | . | .
CCc1ccc(/C=C/C(=O)C2C(=O)c3ccccc3C2=O)cc1 | 8.8* | -9 | 3 | 1.0* | . | 7 | 0 | 5.9*
C[C@H](O)C#Cc1ccc2c(c1)O[C@@H](CN(C)Cc1ccccc1)[C@H](C)CN([C@H](C)CO)S2(=O)=O | . | . | . | . | -3 | . | . | .
CC(C)NC(=O)N(C)C[C@@H]1Oc2ncc(C#CC3(O)CCCC3)cc2C(=O)N([C@@H](C)CO)C[C@@H]1C | . | . | . | . | 3 | . | . | .
Cc1cccc(NC(=O)COc2ccccc2)c1 | -2 | 4 | 1 | -1 | 12 | 6 | . | .
Cc1ccc2nc(-c3cccnc3)oc2c1 | 4 | . | 1 | 0 | 38 | 8 | . | .
Cc1ccc(C(=O)COC(=O)c2cccs2)cc1 | 7.0* | 52* | 4.5* | 1 | . | 9 | 1 | 5
O=C(N/N=C/c1c[nH]c2ccccc12)c1sc2ccccc2c1Cl | 9.1* | . | 0 | 0 | 60* | 7 | 0 | 4
O=C(CSc1nnc2ccccn12)N1CCc2ccccc21 | 7.3* | 34* | 3 | 0 | 53* | 13* | 1 | 5.7*
SMILES | hcDAF12 agonist | Wnt act | DAX1 StAR inh | ssDAF-12 act | esBAF inh | hgDAF-12 ag | LXR ag | hcDAF12 ag
Cc1ccc(CSc2nnc3c(n2)OC2(Nc4ccccc4-3)C(=O)Nc3ccc(F)cc32)cc1 (stereo unspecified) | 2 | -1 | 0 | -1 | 1 | -1 | . | .
Cc1ccc(Nc2nc(N)c3ccccc3n2)cc1Cl | 12* | 6 | 3 | 3.6* | -33 | 12* | 2 | 15*
Cc1ccc2c(C)nc(/N=C(\N)NC(=O)N3c4ccccc4Sc4ccccc43)nc2c1 | 10*! | -8 | 0 | 0 | 3 | 3 | 0 | -1
Cc1cccc(-c2cc3c(nn2)-c2ccccc2C3=O)c1 | 6.6* | -3 | 1 | 1.7* | -4 | 5 | 1 | 8.6*
O=C(CCn1cnc2ccccc21)N/N=C/c1ccc(O)cc1 | 0 | -5 | 0 | -1 | -3 | 0 | . | .
Cc1ccc(S(=O)(=O)N(C)C[C@H]2Oc3c(NC(=O)Nc4ccc(F)cc4)cccc3C(=O)N([C@H](C)CO)C[C@@H]2C)cc1 | . | . | . | . | -4 | . | . | .
COc1ccc(/C=C/C(=O)C2C(=O)C=C(C)OC2=O)cc1O (stereo unspecified) | 13* | 35* | 0 | 1.6* | 51* | 6 | 0 | 3
C[C@H](CO)N1C[C@H](C)[C@H](CN(C)C)Oc2cc(C#CC(C)(C)O)ccc2S1(=O)=O | . | . | . | . | -1 | . | . | .
CO[C@H]1CN(C)C(=O)c2ccc(NS(=O)(=O)c3ccccc3)cc2OC[C@H](C)N(C(=O)NC(C)C)C[C@H]1C | . | . | . | . | -4 | . | . | .
Cc1cc(-c2ccccc2)n2ncc(-c3ccccc3)c2n1 | 11* | 4 | 3.9* | 0 | . | 8 | 2 | 20*
C[C@@H]1CCCCO[C@@H](CN(C)S(=O)(=O)c2ccc(Cl)cc2)[C@H](C)CN([C@@H](C)CO)C(=O)c2cc(N(C)C)ccc2O1 | . | . | . | . | 3 | . | . | .
O=C1OCC2=C1C(c1ccc(Cl)cc1)CC(=O)N2c1ccc(F)cc1 (stereo unspecified) | 0 | -3 | -1 | -1 | . | 6 | . | .
O=C(Nc1ccccc1C(=O)O)c1ccc2ccccc2n1 | 5 | . | 2 | 0 | . | 6 | . | .
Fc1ccc(-c2nc3c(Cl)cc(C(F)(F)F)cn3c2Cl)cc1 | 9.6* | . | 1 | 0 | 39 | 6 | 1 | 8.7*
Cc1cc(C)nc(NC(=O)c2cc3ccccc3o2)n1 | 0 | 7 | 0 | -1 | -4 | 3 | . | .
CCOC(=O)C1CCCN(CC(=O)Nc2cc(C)cc(C)c2)C1 (stereo unspecified) | 0 | -3 | 1 | -1 | -5 | 1 | . | .
